In the library only some 2.5% were active in any assay of this set; here they are far more common.
Efflux pump mplx = blocks antifungal efflux pumps in multiplex yeast assay; inhibition, % at 10 µM; AID 485275; 330,000 tested, 0.44% active; S. cerevisiae Candida pump triplex, Nile Red efflux;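 active = plate passing quality check with inhibition over a set limit, or well fluorescence over plate mean plus 4 SD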;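 also: Nile Red retained in pooled yeast measured as flow cytometry median fluorescence; higher means more Nile Red kept so more efflux inhibition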
SUMO Mot1 rescue = inhibitors of SUMOylation pathway: yeast Mot1-301 growth rescue; S. cerevisiae Mot1-301 growth rescue, ATP luminescence, 38.5C; percent above DMSO median, 100 means doubled; growth rescue, % at 18.8 µM; 320,000 tested, 1% active; AID 2716;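 active = every valid replicate shows activation above 250% relative to neutral control wells; inactive = the rest, any valid replicate at or below 250%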
AI-2 QS mod = modulators of Vibrio harveyi AI-2 quorum sensing system; 300,000 tested, 0.4% active; Vibrio harveyi JMH597 AI-2 luminescence/OD600 ratio, 9 h; active compounds read low; strain lacks LuxN and CqsS sensors; 0 = neutral-control median; activity change, % at 7.5 µM; AID 2094; in the data active = activity change below about -75%, passing the limit was not always enough;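 also: luminescence divided by OD600 gain over 9 h not by final OD600 alone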
ATG4B inh = ATG4B (human) cysteine protease inhibition. Q9Y4P1. AID 504462. inhibition, % at 8.33 µM. ATG4B cleavage of LC3-PLA2, NBD-HPC fluorescence, 1 h. 340,000 tested, 0.51% active; in the data active = inhibition above about 40%
Target sequence (Q9Y4P1 whole entry, looked up): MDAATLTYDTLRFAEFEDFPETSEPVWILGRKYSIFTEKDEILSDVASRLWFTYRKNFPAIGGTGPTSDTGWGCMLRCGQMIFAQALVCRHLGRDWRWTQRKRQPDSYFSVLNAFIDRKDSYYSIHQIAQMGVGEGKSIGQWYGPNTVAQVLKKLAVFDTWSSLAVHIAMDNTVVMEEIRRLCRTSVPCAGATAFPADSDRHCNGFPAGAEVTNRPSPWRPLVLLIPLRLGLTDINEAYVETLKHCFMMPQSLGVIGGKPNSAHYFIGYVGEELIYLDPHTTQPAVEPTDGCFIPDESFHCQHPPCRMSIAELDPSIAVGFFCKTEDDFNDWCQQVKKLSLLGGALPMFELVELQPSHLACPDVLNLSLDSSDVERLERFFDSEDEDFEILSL
V-ATPase pHluor = regulators of yeast V-ATPase proton transport; S. cerevisiae, pHLuorin cytosolic pH fluorescence; 350,000 tested, 0.37% active; AID 504577; response, % at 10 µM; in the data active = response mostly above about 7.3%, no sharp cut-off; inactive = mostly below about 5.4%; also: actives read high
ATG4B conf = ATG4B (human) inhibition, single-dose confirmed; shares compounds with ATG4B inh; ATG4B protease fluorescent substrate cleavage assay; inhibition, % at 8.33 µM; 320 tested, 92% active; in the data active = inhibition above about 39%
PLA2 ctr = inhibits human PLA2, flagging false ATG4B inhibitors; inhibition, % at 8.33 µM; AID 588402; purified PLA2, NBD-C6-HPC fluorescence, 45 min; 1,600 tested, 66% active; shares compounds with ATG4B inh; in the data active = inhibition above about 50%
Target sequence (P04054 whole entry, looked up): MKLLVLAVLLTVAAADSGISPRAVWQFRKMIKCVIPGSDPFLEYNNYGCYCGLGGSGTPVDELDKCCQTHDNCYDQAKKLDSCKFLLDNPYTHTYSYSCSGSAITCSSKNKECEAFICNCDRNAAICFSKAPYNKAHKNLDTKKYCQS
Numbers stand for hits; 0 = inactive; - = no result given.

SMILES	Efflux pump mplx	SUMO Mot1 rescue	AI-2 QS mod	ATG4B inh	V-ATPase pHluor	PLA2 ctr	others
CCn1c(C(=O)N2CCc3ccccc3C2)cc2oc3ccccc3c21	0	-	0	43.5	0	72.3
O=C(NCC1CCCO1)C(=O)N/N=C/c1cccc(Cl)c1 (configuration not stated)	0	0	0	0	0	-
C/C(=C/CCC(C)[C@H]1CC[C@@]2(C)C3=C(CC[C@]12C)[C@@]1(C)CCC(=O)C(C)(C)[C@@H]1CC3)C(=O)O (some centres not stated)	0	0	0	46	0	0	ATG4B conf=79
c1cncc(-c2nc(NCCCN3CCOCC3)c3c4c(sc3n2)CCC4)c1	0	0	0	40	0	57
Cc1ccc(-c2nnc(Nc3ccc(OCC(N)=O)cc3)c3ccccc23)cc1S(N)(=O)=O	0	0	0	0	0	-
COc1ccc2c(c1)C(c1ccc(C)o1)=NNC(c1ccccc1)=N2	0	0	0	42	0	0	ATG4B conf=69
CCC(CO)n1c(SCc2cc([N+](=O)[O-])cc3c2OCOC3)nc2ccccc2c1=O (configuration not stated)	0	0	0	43	0	55
C=CCc1ccccc1OCC(=O)NNC(=S)NCc1ccccc1	0	0	0	69	0	69
CN(Cc1ccc(F)cc1)C(=O)COc1ccccc1-c1ccccc1	0	0	0	48	0	0
Cc1cccc(NC(=O)C[n+]2ccccc2)c1	0	0	0	0	0	-
CCc1ccccc1NC(=S)NC1CC2CCCC(C1)N2Cc1cccs1 (configuration not stated)	0	0	0	48.2	0	0
CC1=C(C(=O)N2CCOCC2)CC(CC(=O)NC2CCCCC2)C(=O)N1CCCN1CCCC1=O (configuration not stated)	-	-	-	-	0	-
N#Cc1ccc(-c2nc3cc(Cl)ccc3c(=O)n2O)cc1	0	0	0	0	0	-
Cc1cccc(C)c1NS(=O)(=O)c1ccc(NC(=O)c2ccc(Cl)c([N+](=O)[O-])c2)cc1	0	0	0	49	0	0
COc1ccc(-n2c(CCc3ccccc3)nnc2SCC(=O)c2ccccc2)cc1	0	0	0	60	0	61
CC(C)Oc1ccc(C(=O)Nc2c3c(nn2C(C)(C)C)CS(=O)(=O)C3)cc1	0	0	0	0	0	-
COc1ccc(OC)c(NC(=O)c2csc(Cl)c2OC)c1	0	0	0	0	0	-
CNC(=S)N1CCN(c2ccc(Cl)c(Cl)c2)CC1	0	0	0	0	0	-
CCOc1ccccc1C(=O)NCC(=O)OCc1csc(CC(=O)Nc2ccc(C)cc2)n1	0	0	-	0	0	-
O=C(NCc1ccco1)/C(=C\c1cccnc1)NC(=O)c1ccccc1F	0	0	0	0	0	-
CC(O)CNc1nc2sc3c(c2c(=O)n1CCc1ccccc1)CCCCC3 (configuration not stated)	0	0	0	41	0	55
O=C(NCc1ccccc1)C1COc2ccccc2O1 (configuration not stated)	0	0	0	0	0	-
COc1ccc(C(=O)Nc2ccccc2N2CCN(C(=O)c3ccccc3)CC2)cc1Br	0	0	0	0	0	-
Oc1c(Br)cc(Br)c(/C=N/n2c(-c3ccccc3)n[nH]c2=S)c1Br	0	0	0	44	0	0	ATG4B conf=52
COc1ccc(CNC(=O)CN(Cc2ccco2)C(=O)CNS(=O)(=O)c2ccccc2)cc1	0	0	0	0	0	-
SMILES	Efflux pump mplx	SUMO Mot1 rescue	AI-2 QS mod	ATG4B inh	V-ATPase pHluor	PLA2 ctr	others
COc1ccc(-c2sc3ccccc3c2/C=C/c2ccncc2)cc1	0	0	-	0	0	-
Cc1ccc(C2=Nc3ccc(Br)cc3C(c3ccncc3)=NN2)cc1	0	0	0	44	0	0
c1ccc(CSc2nnc(-c3cccs3)n2Cc2ccco2)cc1	0	-	0	58.5	0	60.0
COCCNc1nc(SCc2ccccc2)nc2sc3c(c12)CCC3	0	0	0	46	0	60
COc1cc(OC)cc(-c2nc3ccccc3c(=O)n2OC(=O)c2ccc(C)c(C)c2)c1	0	0	0	56	0	0	ATG4B conf=51
Cc1cccc(C)c1OCC(O)Cn1c2ccccc2c2ccccc21 (configuration not stated)	0	0	0	52.8	0	61.4
C/C(=N\NC(=O)c1c(Br)cnn1C)c1ccc(NC(=O)c2ccc(F)cc2)cc1	0	0	0	0	0	-
CC(C)C(=O)N1CCC2(CC1)Oc1ccc(Cl)cc1C(=O)C21CC(c2ccccc2)=NO1 (configuration not stated)	0	0	0	0	0	-
O=C(Nc1ccncc1)c1ccc(Cl)c(S(=O)(=O)N2CCCC2)c1	0	0	0	0	0	-
CCn1c2ccccc2c2cc(NC(=O)COC(=O)c3ccc(O)cc3)ccc21	0	0	0	0	0	-
COc1cc(OC)cc(-c2nnc(Nc3nc4c(F)cccc4s3)o2)c1	0	0	0	57	0	0	ATG4B conf=51
CCOC(=O)C1=C(CCc2ccccc2)NC(=O)NC1c1ccc(C#N)cc1 (configuration not stated)	0	0	0	0	0	-
CC(C)c1ccc(C2NC(=O)c3ccccc3O2)cc1 (configuration not stated)	0	0	0	40.5	0	0
CCC1(C)Cc2c(sc(NC(=S)NC(=O)c3ccccc3)c2C#N)CO1 (configuration not stated)	0	0	0	0	0	-
O=C(O)CC/C(=C\c1ccccc1[N+](=O)[O-])c1nc2ccccc2s1	0	0	0	53	0	51
Cc1cc2[nH]c(=O)c(=O)[nH]c2cc1S(=O)(=O)NC1CCCCC1C (configuration not stated)	0	0	0	0	0	-
Cc1nn(Cc2c(F)c(F)c(F)c(F)c2F)c(C)c1NC(=O)c1ccc(COc2cc(Cl)ccc2Cl)cc1	0	0	0	62	0	0	ATG4B conf=44
C1CCCN(c2nc3nonc3nc2N2CCCCCC2)CC1	0	0	0	0	0	-
COc1ccc(OC)c(NC(=O)c2nnn(Cc3ccccc3C)c2N)c1	0	0	0	60.3	0	64.1
CN1/C(=C\C(=S)NC(=O)c2ccccc2Cl)C(C)(C)c2ccccc21	0	0	0	49	0	0
O=C(c1ccc2c(=O)n(C3CCCC3)c(=S)[nH]c2c1)N1CCCCCC1	0	0	0	62	0	65
COc1cccc(/C=N/n2c(SC)nnc2-c2ccccc2)c1O	0	0	0	0	0	-
COc1ccc(CCNC(=O)c2cc(-c3cccs3)on2)cc1OC	0	0	0	0	0	-
Cc1ccc(S(=O)(=O)N2CCC(C(=O)NCc3ccccc3Cl)CC2)cc1	0	0	0	46	0	0	ATG4B conf=67
CN1CCc2c(sc(NC(=O)C3CCN(S(=O)(=O)c4cccs4)CC3)c2C(N)=O)C1	0	0	0	0	0	-
Cc1ccc(CNC(=O)CSc2c3c(nc4cc(Cl)ccc24)CCCC3)o1	0	0	0	0	0	-
O=C(COC(=O)/C=C/c1ccco1)Nc1cccc([N+](=O)[O-])c1	0	0	0	0	0	-
Cc1ccc(/C=C/C(=O)NCc2ccncc2)cc1	0	0	0	0	0	-
